Reference: PubChem BioAssay (NCI)
About 83,000 compounds went through this panel and 20% of them were active in at least one assay; those are over-represented in the sample as a whole.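 96-well plates, one dose, 48 hours. Percent growth reported; active if below 10.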 Active and inactive are the calls of the source.

Assays:
Test in all cases: NCI-60 one-dose screen, 48 h (100 = growth as untreated, 0 = no growth, -100 = all killed)
Conditions in all cases: 10 µM unless noted
HCT-15 colon = tested on: HCT-15 colon
HT29 colon = tested on: HT29 colon
SNB-75 CNS = tested on: SNB-75 CNS
U251 CNS = tested on: U251 CNS
PC-3 prostate = tested on: PC-3 prostate
SK-MEL-5 melanoma = tested on: SK-MEL-5 melanoma
UACC-62 melanoma = tested on: UACC-62 melanoma
LOX IMVI melanoma = tested on: LOX IMVI melanoma
SK-MEL-28 melanoma = tested on: SK-MEL-28 melanoma
SK-MEL-2 melanoma = tested on: SK-MEL-2 melanoma
EKVX NSCLC = tested on: EKVX NSCLC
SN12C renal = tested on: SN12C renal
UO-31 renal = tested on: UO-31 renal
TK-10 renal = tested on: TK-10 renal
ACHN renal = tested on: ACHN renal
CAKI-1 renal = tested on: CAKI-1 renal
A498 renal = tested on: A498 renal
CCRF-CEM leukemia = tested on: CCRF-CEM leukemia
MOLT-4 leukemia = tested on: MOLT-4 leukemia

Measured: growth

CC(=O)CC(c1cccs1)c1c(-c2ccccc2)[nH]c2ccccc12 (centres undefined)
inactive: HCT-15 colon 80.7% | HT29 colon 98.2% | SNB-75 CNS 40.7% | U251 CNS 93.8% | PC-3 prostate 77.3% | SK-MEL-5 melanoma 95.3% | UACC-62 melanoma 77.9% | LOX IMVI melanoma 81.7% | SK-MEL-28 melanoma 102% | SK-MEL-2 melanoma 94.6% | EKVX NSCLC 72.6% | SN12C renal 93% | UO-31 renal 71.5% | TK-10 renal 134% | ACHN renal 89.9% | CAKI-1 renal 39.4% | A498 renal 84% | CCRF-CEM leukemia 92.6% | MOLT-4 leukemia 86.9%

O=C(N=c1oc2ccccc2cc1-c1cc2ccccc2[nH]1)Nc1ccc(Cl)cc1
inactive: HCT-15 colon 107% | HT29 colon 99.8% | SNB-75 CNS 78.3% | U251 CNS 104% | PC-3 prostate 86.8% | UACC-62 melanoma 83% | LOX IMVI melanoma 94.2% | SK-MEL-28 melanoma 100% | SK-MEL-2 melanoma 113% | EKVX NSCLC 88.1% | SN12C renal 92.6% | UO-31 renal 61.2% | TK-10 renal 151% | ACHN renal 91.3% | CAKI-1 renal 72.2% | A498 renal 121% | CCRF-CEM leukemia 109% | MOLT-4 leukemia 95.8%

CCc1ccc(Oc2c(-c3ccc(OCCc4cccc(C(F)(F)F)c4)cc3O)n[nH]c2C(F)(F)F)cc1
active: MOLT-4 leukemia 4.53%
inactive: HCT-15 colon 23.8% | HT29 colon 86.1% | SNB-75 CNS 63.3% | U251 CNS 12.1% | SK-MEL-5 melanoma 42% | UACC-62 melanoma 18.6% | LOX IMVI melanoma 17.6% | SK-MEL-28 melanoma 44.3% | SK-MEL-2 melanoma 55.4% | EKVX NSCLC 50.1% | SN12C renal 19.9% | UO-31 renal 16.1% | TK-10 renal 58.4% | ACHN renal 16.6% | CAKI-1 renal 63.3% | A498 renal 35.9% | CCRF-CEM leukemia 11.6%

NS(=O)(=O)c1ccc(-n2nc(-c3ccc(Cl)cc3)c3ccccc3c2=O)cc1
inactive: HCT-15 colon 94.5% | HT29 colon 97.1% | SNB-75 CNS 79.2% | U251 CNS 103% | PC-3 prostate 75.3% | SK-MEL-5 melanoma 90.3% | UACC-62 melanoma 89.2% | LOX IMVI melanoma 83.6% | SK-MEL-28 melanoma 117% | SK-MEL-2 melanoma 110% | EKVX NSCLC 82.5% | SN12C renal 93.4% | TK-10 renal 152% | ACHN renal 94.8% | CAKI-1 renal 95.9% | A498 renal 123% | CCRF-CEM leukemia 70.3% | MOLT-4 leukemia 59.5%

O=C1CN(CCN2CC(=O)N(Cc3ccccc3)C(=O)C2)CC(=O)N1Cc1ccccc1
inactive: HCT-15 colon 113% | HT29 colon 108% | SNB-75 CNS 88% | U251 CNS 100% | PC-3 prostate 93.9% | SK-MEL-5 melanoma 100% | UACC-62 melanoma 103% | LOX IMVI melanoma 96.3% | SK-MEL-28 melanoma 107% | SK-MEL-2 melanoma 106% | EKVX NSCLC 99.2% | SN12C renal 98.6% | UO-31 renal 76.3% | TK-10 renal 111% | ACHN renal 106% | CAKI-1 renal 92.8% | A498 renal 89.7% | CCRF-CEM leukemia 94.3% | MOLT-4 leukemia 92.3%

CCOC(=O)c1cnn2c3ccccc3n(S(=O)(=O)c3ccc(OC)cc3)c12
active: SK-MEL-5 melanoma -15% | A498 renal -3.19% | CCRF-CEM leukemia 9.32%
inactive: HCT-15 colon 13% | HT29 colon 11.6% | SNB-75 CNS 61.3% | U251 CNS 26.3% | PC-3 prostate 35.7% | UACC-62 melanoma 25.7% | LOX IMVI melanoma 18.7% | SK-MEL-28 melanoma 57.9% | SK-MEL-2 melanoma 66.7% | EKVX NSCLC 38.4% | SN12C renal 22.2% | UO-31 renal 46.7% | TK-10 renal 79.7% | ACHN renal 35.4% | CAKI-1 renal 42.3% | MOLT-4 leukemia 16.5%

O=c1c2cccc(Cl)c2sc2c(NCCCNCCO)nc3ccccc3c12
active: HCT-15 colon -24.3% | HT29 colon -51.7% | LOX IMVI melanoma -93.1% | CAKI-1 renal -46.9% | CCRF-CEM leukemia -14.6% | MOLT-4 leukemia -40.3%
inactive: SNB-75 CNS 51.9% | U251 CNS 10.8% | PC-3 prostate 41.8% | SK-MEL-5 melanoma 81.8% | UACC-62 melanoma 66.2% | SK-MEL-28 melanoma 72.1% | SK-MEL-2 melanoma 104% | EKVX NSCLC 53.9% | SN12C renal 39.1% | UO-31 renal 12.5% | TK-10 renal 39.1% | ACHN renal 10.3% | A498 renal 10.8%

CCOC(=O)c1cn2ncnc(Oc3ccc(NC(=O)NCCN(C)C)c(Cl)c3)c2c1C
active: HT29 colon 7.1%
inactive: HCT-15 colon 23.2% | SNB-75 CNS 99.1% | U251 CNS 70% | PC-3 prostate 68.6% | SK-MEL-5 melanoma 60.9% | UACC-62 melanoma 21.7% | LOX IMVI melanoma 10.3% | SK-MEL-28 melanoma 37.6% | SK-MEL-2 melanoma 112% | EKVX NSCLC 79.3% | SN12C renal 63.9% | TK-10 renal 105% | ACHN renal 84.5% | CAKI-1 renal 65.8% | A498 renal 57.5% | CCRF-CEM leukemia 43.4% | MOLT-4 leukemia 53.9%

COc1ccc(-c2c(C(=O)NS(C)(=O)=O)n(Cc3cccc(C(F)(F)F)c3)c3ccccc23)cc1
inactive: HCT-15 colon 79.3% | HT29 colon 97.5% | SNB-75 CNS 85.1% | U251 CNS 91% | PC-3 prostate 70.7% | SK-MEL-5 melanoma 83% | UACC-62 melanoma 88.4% | LOX IMVI melanoma 89.7% | SK-MEL-28 melanoma 99.1% | SK-MEL-2 melanoma 101% | EKVX NSCLC 91% | SN12C renal 85.2% | UO-31 renal 73% | TK-10 renal 105% | ACHN renal 91.8% | CAKI-1 renal 80.1% | A498 renal 80.1% | CCRF-CEM leukemia 75.5% | MOLT-4 leukemia 90.3%

Cc1nn(-c2ccccc2)c2c1N=c1s/c(=C\c3ccc(C(F)(F)F)cc3)c(=O)n1CN2
inactive: HCT-15 colon 70.1% | HT29 colon 77.6% | SNB-75 CNS 78% | U251 CNS 73.6% | PC-3 prostate 37.2% | SK-MEL-5 melanoma 31.1% | UACC-62 melanoma 59.2% | LOX IMVI melanoma 56.7% | SK-MEL-28 melanoma 87.2% | SK-MEL-2 melanoma 47.1% | EKVX NSCLC 59.3% | SN12C renal 71.4% | UO-31 renal 43.4% | TK-10 renal 80% | ACHN renal 59.8% | CAKI-1 renal 59.9% | A498 renal 63.5% | CCRF-CEM leukemia 38.3% | MOLT-4 leukemia 98.8%

CCCCCCCNC(=O)CCCNc1ncnc2c1ncn2-c1cccc(C(C)O)c1 (centres undefined)
inactive: HCT-15 colon 87.2% | HT29 colon 93.7% | SNB-75 CNS 104% | U251 CNS 96.9% | PC-3 prostate 85% | SK-MEL-5 melanoma 85.9% | UACC-62 melanoma 90.3% | LOX IMVI melanoma 101% | SK-MEL-28 melanoma 96.2% | SK-MEL-2 melanoma 105% | EKVX NSCLC 76.4% | SN12C renal 91.4% | UO-31 renal 83.6% | TK-10 renal 97.5% | ACHN renal 89.6% | CAKI-1 renal 90.2% | A498 renal 123% | CCRF-CEM leukemia 18.4% | MOLT-4 leukemia 78.2%

COC(=O)Nc1ccc(-c2nc(-c3cccc(OC)c3)c(-c3ccnc(Br)c3)[nH]2)cc1
inactive: HCT-15 colon 17.8% | HT29 colon 50.5% | SNB-75 CNS 37.5% | U251 CNS 51.5% | PC-3 prostate 34% | SK-MEL-5 melanoma 50.2% | UACC-62 melanoma 47.2% | LOX IMVI melanoma 23.6% | SK-MEL-28 melanoma 62.3% | SK-MEL-2 melanoma 72.1% | EKVX NSCLC 55.5% | SN12C renal 67% | UO-31 renal 38.6% | TK-10 renal 77.9% | ACHN renal 53.4% | CAKI-1 renal 52% | A498 renal 48.4% | CCRF-CEM leukemia 34.9% | MOLT-4 leukemia 30.9%
